{"source": "ChEMBL document CHEMBL3988442", "about": "“University of Dundee, Small-Polar-MMV Screening Library” (2021)", "note": "Screen size: about 48,000 compounds; about 13,000 (27%) showed an effect of 50% or more. The list shows a part of the results.", "data": [{"system": "Wolbachia pipientis", "assay": "Anti-Wolbachia Cell-Based Screen", "type": "functional", "parameters": "scale not given: in the data most compounds retested in dose-response had high values", "settings": "5 µM", "units": {"Percent Effect": "%"}, "values": [{"smiles": "Cc1ncc(CN(Cc2ccccn2)Cc2ccccc2Cl)n1C.O=C(O)CC(O)(CC(=O)O)C(=O)O", "Percent Effect": 124.9}, {"smiles": "CC(C)n1cnnc1CNC(=O)CCCOc1ccccc1Cl", "Percent Effect": -21.75}, {"smiles": "CC(C)OC(=O)N1CCC(Nc2ncc(Br)cn2)CC1", "Percent Effect": -1.588}, {"smiles": "CNc1cc2c(nn1)CCN(C(=O)c1ccc3c(c1)CCC3)C2", "Percent Effect": 114.4}, {"smiles": "CSc1ccccc1CC1CCCS(=O)(=O)C1", "note": "(centres undefined)", "Percent Effect": -14.28}, {"smiles": "Cc1nc(CNC(=O)NCc2cccnc2N(C)C)cs1", "Percent Effect": 95.24}, {"smiles": "COCCCN1CCCN(C(C)c2nc(C3CC3)no2)CC1", "note": "(centres undefined)", "Percent Effect": -0.2305}, {"smiles": "COc1ccc(CN2CCOC3(CCCN(c4cnccn4)C3)C2)cc1.O=C(O)C(F)(F)F.O=C(O)C(F)(F)F", "note": "(centres undefined)", "Percent Effect": -2.164}, {"smiles": "COC(=O)c1cc2c(OC)c(C)c(OC)cc2[nH]1", "Percent Effect": 95.02}, {"smiles": "CCCn1[nH]cc/c1=N\\C(=O)CN1CCCC1Cn1nc(C)nc1C", "note": "(centres undefined)", "Percent Effect": -1.859}, {"smiles": "c1ccc(Oc2nccc3occc23)c(CN2CCCCC2)c1", "Percent Effect": -8.744}, {"smiles": "Cc1nn(C)c2nc(N3CCCCC3c3ccc(F)cc3)sc12", "note": "(centres undefined)", "Percent Effect": 106.8}, {"smiles": "COc1cc(C(=O)N2CC(Oc3ccccc3Cl)C2)ccn1", "Percent Effect": -4.351}, {"smiles": "CN(C)c1ccc2c(c1)CN(C(=O)c1c[nH]cn1)C2c1cnco1", "note": "(centres undefined)", "Percent Effect": 3.646}, {"smiles": "CCOc1ncnc2c1CCN(Cc1cccs1)CC2.O=C(O)C(F)(F)F", "Percent Effect": -4.6}, {"smiles": "Cc1ccc(NS(=O)(=O)c2c[nH]c3ncccc23)nc1", "Percent Effect": 17.74}, {"smiles": "Cc1cnc(C(=O)N2CCC3(CC2)C(=O)NCCN3CC(C)C)cn1", "Percent Effect": 4.389}, {"smiles": "Cc1cc(N2CCCC(N(C)C)C2)n2nccc2n1", "note": "(centres undefined)", "Percent Effect": 14.85}, {"smiles": "Cc1cnn(CCCNC2Cc3ccccc3C2)c1", "Percent Effect": 8.956}, {"smiles": "CN(CCOc1cccc(CN)c1)C1CCOCC1", "Percent Effect": 3.585}, {"smiles": "Cc1ccc(CSc2nc(N)cc(NCCS(=O)(=O)N(C)C)n2)cc1", "Percent Effect": 94.01}, {"smiles": "Cc1occc(=O)c1OCc1noc(C(=O)NC(C)C)n1", "Percent Effect": 81.24}, {"smiles": "CC(C)c1nc2n(n1)CC(NCCc1cccs1)CC2", "note": "(centres undefined)", "Percent Effect": 0.7675}, {"smiles": "COc1ccccc1N1CCCC(Nc2nccnc2C#N)C1", "note": "(centres undefined)", "Percent Effect": -6.167}, {"smiles": "CCc1nc(NS(=O)(=O)c2ccc(F)cc2C)no1", "Percent Effect": -5.54}, {"smiles": "Cc1cccc(OCC(=O)N(Cc2ccncc2)C2CC2)c1", "Percent Effect": -0.008091}, {"smiles": "CN(C)C(=O)CN1CCC2(CCCN(c3ncc(F)cn3)C2)C1=O", "note": "(centres undefined)", "Percent Effect": -17.79}, {"smiles": "Cc1nc(C)n(CC2CN(CC(=O)Nc3cccnc3)CCO2)n1", "note": "(centres undefined)", "Percent Effect": 9.573}, {"smiles": "Cn1c(Cn2ccnc2)nnc1C1CCN(C(=O)c2ccoc2)CC1", "Percent Effect": 96.26}, {"smiles": "C=C(C)COc1cccc(CNC(CC(C)C)c2ncnn2C)c1", "note": "(centres undefined)", "Percent Effect": -17.42}, {"smiles": "CN(C)S(=O)(=O)N1CCN(Cc2ccnc(N3CCCC3)n2)CC1", "Percent Effect": 116.4}, {"smiles": "COCC(O)CN(C)c1ccnc2ccc(Cl)cc12", "note": "(centres undefined)", "Percent Effect": 99.68}, {"smiles": "Cc1noc(CNc2ccc(C(=O)N3CCCC(C)C3)cc2C)n1", "note": "(centres undefined)", "Percent Effect": 71.8}, {"smiles": "Cc1ccccc1CS(=O)(=O)CC(=O)N(C)Cc1ccccc1F", "Percent Effect": -29.58}, {"smiles": "NC(=O)N1CC(OCc2cccc3ccccc23)C1", "Percent Effect": -8.487}, {"smiles": "O=C(O)[C@@H]1CN(Cc2ccc3nsnc3c2)C[C@H]1c1ccncc1", "Percent Effect": 20.11}, {"smiles": "CC(C)c1nn(C)c(Cl)c1CNCC(O)c1cccc(F)c1.Cl", "note": "(centres undefined)", "Percent Effect": 10.68}, {"smiles": "Cc1cccc(CN2CCS(=O)(=O)[C@@H]3CCN(S(C)(=O)=O)CC[C@@H]32)n1.O=C(O)C(F)(F)F", "Percent Effect": -6.526}, {"smiles": "Cc1cc(C(=O)NCC(O)c2ccc(Cl)s2)c(C)o1", "note": "(centres undefined)", "Percent Effect": -36.26}, {"smiles": "O=C(C(NCc1cccc(F)c1F)c1ccccc1)N1CCOCC1", "note": "(centres undefined)", "Percent Effect": -0.9973}, {"smiles": "Cc1nnc2n1CCN(C(C)c1nnc(-c3cccs3)o1)C2", "note": "(centres undefined)", "Percent Effect": 4.366}, {"smiles": "CNc1nc2c(s1)C(=O)CN(C(=O)NCc1ccccc1)C2", "Percent Effect": -1.017}, {"smiles": "O=C(COC1CCCCC1)N1CCN(C(=O)Cc2ccccn2)CC1", "Percent Effect": -7.801}, {"smiles": "CCOCCCNC(=O)NC(C)c1ccc(-n2cncn2)cc1", "note": "(centres undefined)", "Percent Effect": -14.96}, {"smiles": "CCN(CC)C(=O)[C@@H]1C[C@@H](NC(=O)c2cccn2C2CC2)CN1C", "Percent Effect": 0.5236}, {"smiles": "CCOc1ccnc(N2CCN(C(=O)CCc3ccsc3)CC2)n1", "Percent Effect": 8.96}, {"smiles": "O=S(=O)(Cc1c(F)cccc1Cl)NCCCN1CCCCCC1", "Percent Effect": 1.36}, {"smiles": "CN(Cc1ccc(F)cc1)C(=O)NCc1nnc2n1CCC2", "Percent Effect": 105}, {"smiles": "Cc1cc(C2CCC2)nc(N(C)Cc2cc(-c3ccccn3)no2)n1", "Percent Effect": 38.25}, {"smiles": "CCC(CC)N1CCC(c2[nH]ncc2S(C)(=O)=O)C1", "note": "(centres undefined)", "Percent Effect": 101.4}, {"smiles": "Cc1cncc(C2CCN(Cc3ccsc3)CC2)n1", "Percent Effect": 117.4}, {"smiles": "O=c1ccc(-n2cccn2)nn1CCNS(=O)(=O)c1ccc(F)c(Cl)c1", "Percent Effect": 8.551}, {"smiles": "CCCn1ncc(C2CC(=O)NCc3nc4cc(C)ccn4c32)c1C", "note": "(centres undefined)", "Percent Effect": 7.732}, {"smiles": "CCCn1nc2c(cc1=O)CN(CC(=O)N(C)c1nccs1)CC2", "Percent Effect": -22.84}, {"smiles": "CCC(CC)C(=O)NC1CCCc2nc(N3CCOCC3)ncc21", "note": "(centres undefined)", "Percent Effect": 97.19}, {"smiles": "Cc1cc(C(=O)NC2CCCN(c3ccccc3)C2=O)on1", "note": "(centres undefined)", "Percent Effect": -7.232}, {"smiles": "CN(Cc1cnn(C)c1)S(=O)(=O)N1CCCCCC1", "Percent Effect": 16.54}, {"smiles": "COC(=O)NCC(=O)N(C)CC1Cc2ccccc2CN1C", "note": "(centres undefined)", "Percent Effect": -16.07}, {"smiles": "Cc1cccc2sc(NC(=O)CN3CCCC4(CC3)CNC(=O)O4)nc12", "note": "(centres undefined)", "Percent Effect": -7.394}, {"smiles": "O=C(Cc1ccc2c(c1)OCO2)N1CCCN(c2ccccc2)CC1", "Percent Effect": 5.064}, {"smiles": "CCc1n[nH]c(C2CN(C(=O)c3cc4c(s3)CCCC4)CCO2)n1", "note": "(centres undefined)", "Percent Effect": -2.74}, {"smiles": "O=C1CN(C(=O)c2cccc(C(F)(F)F)c2)CC(O)CN1CC1CC1", "note": "(centres undefined)", "Percent Effect": 100.3}, {"smiles": "Cc1nc(NC(=O)COCC(F)(F)F)ccc1Br", "Percent Effect": 2.547}, {"smiles": "O=S1(=O)CCC(N(CCc2ccc3c(c2)CCO3)C2CC2)C1", "note": "(centres undefined)", "Percent Effect": -1.378}, {"smiles": "CN(Cc1ccsc1)C(=O)c1cccc(NS(C)(=O)=O)c1", "Percent Effect": 8.391}, {"smiles": "Cc1cnn(CCC(=O)NC2CCc3nc(C)cn3C2)c1", "note": "(centres undefined)", "Percent Effect": 105.9}, {"smiles": "O=C(Nc1ccc2ncccc2c1)C1CC(=O)N(Cc2ccccn2)C1", "note": "(centres undefined)", "Percent Effect": -4.026}, {"smiles": "c1cnc2c(C3CCN(Cc4ccsc4)CC3)n[nH]c2n1", "Percent Effect": -13.91}, {"smiles": "CC(C)NCc1cc2n(n1)CCN(C1CCCCC1)C2", "Percent Effect": -9.171}, {"smiles": "COc1ccc(C)c(NC(=O)NCc2cccc(N(C)C)n2)c1", "Percent Effect": -15.2}, {"smiles": "Cn1nccc1NCc1cc2cc(F)ccc2o1", "Percent Effect": 98.61}, {"smiles": "Cc1cccc2c1OCCCC2NCc1nccn1Cc1ccccc1", "note": "(centres undefined)", "Percent Effect": -13.33}, {"smiles": "CSCCC(Nc1nc(C)cc(C)n1)C(=O)NCC1CCOCC1", "note": "(centres undefined)", "Percent Effect": 96.94}, {"smiles": "CCOc1ccnc(N2CCN(C(=O)c3cn[nH]c3CC)CC2)n1", "Percent Effect": -0.2597}]}]}
